Compounds with a hit are over-represented: about 32% of the library has one in this group of screens.
CYP2C19 inhib: blockers of cytochrome P450 2C19 activity – biochemical, luminescence, ADME assay, primary screen; CYP2C19 Supersomes, luciferin-H EGE luminescence, 30 min; inhibition, % at 5 µM; 21% of 96,000 active; AID 778, 2007;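 active = CYP2C19 inhibition above a set limit at 5 µM in the primary screen, cut at about 50% in these data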;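 also: plate controls were negative control wells for no effect and 2.5 mM tranylcypromine positive control for full effect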
Target sequence (P33261 whole entry, looked up): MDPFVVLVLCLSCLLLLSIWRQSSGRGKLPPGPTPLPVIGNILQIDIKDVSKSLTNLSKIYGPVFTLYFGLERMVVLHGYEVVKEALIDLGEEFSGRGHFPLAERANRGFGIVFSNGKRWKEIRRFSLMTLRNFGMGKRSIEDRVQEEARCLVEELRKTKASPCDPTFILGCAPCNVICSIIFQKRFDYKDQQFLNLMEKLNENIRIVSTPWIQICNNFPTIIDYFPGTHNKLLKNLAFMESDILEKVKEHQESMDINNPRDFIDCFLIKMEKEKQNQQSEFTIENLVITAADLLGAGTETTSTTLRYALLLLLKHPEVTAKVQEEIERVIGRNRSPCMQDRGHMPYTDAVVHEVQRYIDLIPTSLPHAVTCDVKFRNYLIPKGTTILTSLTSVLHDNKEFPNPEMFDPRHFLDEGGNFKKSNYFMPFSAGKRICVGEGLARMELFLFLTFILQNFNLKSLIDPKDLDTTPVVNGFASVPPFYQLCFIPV
CYP2C9 inh: blockers of cytochrome P450 2C9 activity – biochemical, luminescence, ADME assay, primary screen; P11712; CYP2C9 Supersomes, luciferin-H conversion; inhibition, % at 5 µM; 20% of 96,000 active; AID 777, 2007;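 active = blocking of liver enzyme CYP2C9 beyond about 50% at 5 µM, limit read from the data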
PostGolgi yeast: phenotypic screen on post-Golgi transport, primary screen. post-Golgi transport phenotypic cell assay. inhibition, % at 10 µM. 0.9% of 98,000 active;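 also: yeast cells grown in 1536-well plates; yeast grown about 18 h at 30C before absorbance read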
CYP2C19 act: human CYP2C19 activators, primary screen, biochemical, luminescence; Cytochrome P450 2C19 (Homo sapiens), P33261; recombinant CYP2C19, luciferin-H EGE luminescence; stronger effect = higher value; 0 = fully inhibited enzyme, 1 = untreated enzyme; activation factor at 5 µM; 96,000 tested, under 10 active; AID 1025, 2008;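 active = activation factor of at least 2 at 5 µM in the primary screen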;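 also: 0 = wells with 2.5 mM tranylcypromine and 1 = vehicle-only wells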
CYP2C9 act: human CYP2C9 activators, primary screen, biochemical, luminescence | Cytochrome P450 2C9 (Homo sapiens), P11712 | recombinant CYP2C9, luciferin-H conversion; stronger effect = higher value; factor 1 = untreated enzyme, 0 = blocked | activation factor at 5 µM | 1.4% of 96,000 active | AID 1024, 2008;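 active = activation factor of 2 or more for CYP2C9 at a 5 µM dose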;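 also: 0 = sulfaphenazole-blocked wells and 1 = vehicle-only wells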
PostGolgi ctrl: growth inhibition of yeast control strain, primary screen, counter-screen for post-Golgi transport modulator project | efflux-deficient yeast background strain, growth absorbance A615, 16 h | inhibition, % at 10 µM | 5% of 98,000 active | AID 738, 2007
The depositor's hits bear a star. Rule as the data show it, unless noted: active = inhibition above about 30%; inactive = the rest.

Results for Cc1ccc(NC(=O)CCNS(=O)(=O)c2ccc3c(c2)oc(=O)n3C)c(C)c1 ?
CYP2C19 inhib: 11.1; CYP2C9 inh: -22.4; PostGolgi yeast: 6.4; CYP2C19 act: 0.9; CYP2C9 act: 1.2; PostGolgi ctrl: 1.8

How did CCC1CCCCN1C(=O)CSc1nnc(-c2ccco2)o1 (stereo not given) do in these assays?
PostGolgi yeast: -2.5; PostGolgi ctrl: 5.5

Results for CCn1c(SCC(=O)NC(=O)NCc2ccco2)nc2sc(C)c(C)c2c1=O ?
CYP2C19 inhib: 36.1; CYP2C9 inh: 27.3; PostGolgi yeast: 6.8; CYP2C19 act: 0.6; CYP2C9 act: 0.7; PostGolgi ctrl: 15.2

How did COC(=O)c1ccc(C(=O)OC)nc1 do in these assays?
CYP2C19 inhib: 21.0; CYP2C9 inh: -3.8; PostGolgi yeast: -2.6; CYP2C19 act: 0.8; CYP2C9 act: 1; PostGolgi ctrl: -3.0

What do the screens show for `CCOC(=O)Cn1c(=O)oc2cc(S(=O)(=O)NCCc3ccc(C)cc3)ccc21`?
CYP2C19 inhib: 50.0*; CYP2C9 inh: 70.2*; PostGolgi yeast: -4.7; CYP2C19 act: 0.5; CYP2C9 act: 0.3; PostGolgi ctrl: 8.3

What do the screens show for `CCOC(=O)C(NC(C)=O)(Nc1ccc(S(=O)(=O)Nc2onc(C)c2C)cc1)C(F)(F)F` (stereo not given)?
CYP2C19 inhib: 4.4; CYP2C9 inh: -13.3; PostGolgi yeast: 34.8*; CYP2C19 act: 1; CYP2C9 act: 1.1; PostGolgi ctrl: -4.1

How did COc1ccc(N(CC(=O)Nc2ccc(F)c(Cl)c2)S(=O)(=O)c2c(C)noc2C)cc1 do in these assays?
CYP2C19 inhib: 3.5; CYP2C9 inh: 13.8; PostGolgi yeast: -1.0; CYP2C19 act: 1; CYP2C9 act: 0.9; PostGolgi ctrl: 4.1

How did CCN(C(=O)COc1ncnc2scc(-c3ccc(F)cc3)c12)C1CCS(=O)(=O)C1 (stereo not given) do in these assays?
CYP2C19 inhib: 20.7; CYP2C9 inh: 2.0; PostGolgi yeast: -0.9; CYP2C19 act: 0.8; CYP2C9 act: 1; PostGolgi ctrl: -1.2

What do the screens show for `CN1CCN(C2=C(Cl)C(=O)N(CCc3ccccc3)C2=O)CC1`?
CYP2C19 inhib: 56.3*; CYP2C9 inh: 14.1; PostGolgi yeast: 7.1; CYP2C19 act: 0.4; CYP2C9 act: 0.9; PostGolgi ctrl: 2.9

What do the screens show for `COc1ccc(C)cc1NC(=O)CSc1nnc(-c2ccccn2)n1Cc1ccco1`?
CYP2C19 inhib: 45.0; CYP2C9 inh: 40.8; PostGolgi yeast: -1.0; CYP2C19 act: 0.6; CYP2C9 act: 0.6; PostGolgi ctrl: 21.5

What do the screens show for `COc1ccccc1-n1cnnc1SCC(=O)c1cc(C)n(Cc2cccs2)c1C`?
CYP2C19 inhib: 97.8*; CYP2C9 inh: 88.8*; PostGolgi yeast: -9.3; CYP2C19 act: 0; CYP2C9 act: 0.1; PostGolgi ctrl: 6.1

How did O=C(OC(C(=O)NCC1CCCO1)c1ccc(F)cc1)c1cccs1 (stereo not given) do in these assays?
PostGolgi yeast: -7.4; PostGolgi ctrl: -5.7

How did CCOC(=O)/C(C#N)=C/c1ccc(OCC(=O)Nc2ccc(OC)cc2)c(OC)c1 do in these assays?
CYP2C19 inhib: 48.9; CYP2C9 inh: 59.4*; PostGolgi yeast: 1.0; CYP2C19 act: 0.5; CYP2C9 act: 0.4; PostGolgi ctrl: -1.8

Results for CCOC(=O)Cn1c(=O)oc2cc(S(=O)(=O)Nc3ccc(F)cc3)ccc21 ?
CYP2C19 inhib: 37.7; CYP2C9 inh: 58.1*; PostGolgi yeast: -2.7; CYP2C19 act: 0.6; CYP2C9 act: 0.4; PostGolgi ctrl: -5.0

Results for COc1ccc(Cc2nc(-c3ccc(Br)o3)no2)cc1OC ?
CYP2C19 inhib: 87.7*; CYP2C9 inh: 64.9*; PostGolgi yeast: 0.2; CYP2C19 act: 0.1; CYP2C9 act: 0.4; PostGolgi ctrl: 1.1

How did CN(C)CCNC(=O)C(C(=O)c1ccc(F)cc1)n1ccccc1=O (stereo not given) do in these assays?
CYP2C19 inhib: 11.1; CYP2C9 inh: 7.7; PostGolgi yeast: 3.9; CYP2C19 act: 0.9; CYP2C9 act: 0.9; PostGolgi ctrl: 5.9

How did Cc1ccc2[nH]c(=O)c(C(c3nnnn3CC3CCCO3)N3CCOCC3)cc2c1 (stereo not given) do in these assays?
CYP2C19 inhib: -1.4; CYP2C9 inh: -0.6; PostGolgi yeast: 2.5; CYP2C19 act: 1; CYP2C9 act: 1; PostGolgi ctrl: 4.8

What do the screens show for `COc1ccc(C2CC(c3ccccc3)n3nc(NC(=O)c4cccs4)nc3N2)cc1` (stereo not given)?
CYP2C19 inhib: 18.2; CYP2C9 inh: 53.4*; PostGolgi yeast: -1.3; CYP2C19 act: 0.8; CYP2C9 act: 0.5; PostGolgi ctrl: -1.0

Results for COCCn1c(SCC(=O)NCc2ccco2)nnc1-c1c[nH]c2ccccc12 ?
CYP2C19 inhib: 24.5; CYP2C9 inh: 31.2; PostGolgi yeast: -6.2; CYP2C19 act: 0.8; CYP2C9 act: 0.7; PostGolgi ctrl: -1.7

What do the screens show for `CCOC(=O)CSc1nc2cc(C(=O)NCC3CCCO3)ccc2c(=O)n1Cc1ccco1` (stereo not given)?
CYP2C19 inhib: 25.6; CYP2C9 inh: 72.1*; PostGolgi yeast: -3.5; CYP2C19 act: 0.7; CYP2C9 act: 0.3; PostGolgi ctrl: 10.1

How did Cc1c(C(=O)N2CCCCCC2)oc2ccccc12 do in these assays?
CYP2C19 inhib: 91.0*; CYP2C9 inh: 21.2; PostGolgi yeast: -2.7; CYP2C19 act: 0.1; CYP2C9 act: 0.8; PostGolgi ctrl: 5.2

Results for COc1cccc(-n2nnc3c(=O)n(Cc4ccc(Br)cc4)cnc32)c1 ?
CYP2C19 inhib: 10.9; CYP2C9 inh: 6.7; PostGolgi yeast: -5.1; CYP2C19 act: 0.9; CYP2C9 act: 0.9; PostGolgi ctrl: 3.4

What do the screens show for `CCOC(=O)c1sc(=S)sc1SCc1cccc(C(F)(F)F)c1`?
CYP2C19 inhib: 53.3*; CYP2C9 inh: 96.6*; PostGolgi yeast: 24.4; CYP2C19 act: 0.5; CYP2C9 act: 0; PostGolgi ctrl: 13.2

How did CCCc1nc2ccccc2[nH]1 do in these assays?
CYP2C19 inhib: 2.3; CYP2C9 inh: -24.7; PostGolgi yeast: -0.2; CYP2C19 act: 1; CYP2C9 act: 1.2; PostGolgi ctrl: -1.7

Results for O=C1OC(Nc2ccccn2)c2ccccc21 (stereo not given) ?
CYP2C19 inhib: -8.7; CYP2C9 inh: 4.9; PostGolgi yeast: -30.0; CYP2C19 act: 1.1; CYP2C9 act: 1; PostGolgi ctrl: 9.4

How did CCOC(=O)NC(O)C(=O)c1cccs1 (stereo not given) do in these assays?
CYP2C19 inhib: -8.9; CYP2C9 inh: -9.3; PostGolgi yeast: 5.6; CYP2C19 act: 1.1; CYP2C9 act: 1.1; PostGolgi ctrl: 0.6

Results for O=C(CCc1ccccc1)NC(=S)Nc1cc(C(F)(F)F)ccc1N1CCOCC1 ?
CYP2C19 inhib: 88.2*; CYP2C9 inh: 93.0*; PostGolgi yeast: -1.8; CYP2C19 act: 0.1; CYP2C9 act: 0.1; PostGolgi ctrl: 19.1

Compound activity: PubChem, several laboratories
